This note sets out measurements from publication PMC7862700, “An all-to-all approach to the identification of sequence-specific readers for epigenetic DNA modifications on cytosine”.

Common to all, as to experiment: DAPPL (digital affinity profiling via proximity ligation, sequencing); 10 mM Tris-HCl pH 7.5, 50 mM NaCl, 1 mM DTT, 4% glycerol, room temperature, 30 min; GST-TFs on glutathione beads, 16-mer random dsDNA library, 0.1% formaldehyde crosslink after washing; high values mean tight binding
One assay concerns the target T1, FLI1 (Homo sapiens, UniProt Q01543 1-452).
T1 sequence: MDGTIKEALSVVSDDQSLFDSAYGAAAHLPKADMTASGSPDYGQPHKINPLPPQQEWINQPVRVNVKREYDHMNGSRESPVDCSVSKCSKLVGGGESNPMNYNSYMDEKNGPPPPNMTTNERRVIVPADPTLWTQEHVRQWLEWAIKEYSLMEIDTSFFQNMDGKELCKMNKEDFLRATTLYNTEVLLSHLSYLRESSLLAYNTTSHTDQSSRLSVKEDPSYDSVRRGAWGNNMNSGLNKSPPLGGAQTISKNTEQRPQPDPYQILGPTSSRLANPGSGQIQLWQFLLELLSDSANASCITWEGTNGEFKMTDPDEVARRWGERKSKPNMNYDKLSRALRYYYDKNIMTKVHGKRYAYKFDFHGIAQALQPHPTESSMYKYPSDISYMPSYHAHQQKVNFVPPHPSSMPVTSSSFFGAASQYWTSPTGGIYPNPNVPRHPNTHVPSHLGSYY
The following applies: protein: recombinant; tags: N-terminal GST; dsDNA, one strand shown. The method, boiled down:
(§1)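 In yeast, human transcription factors were expressed with a GST fusion, then pulled down on glutathione beads and given DNA barcodes. Pooled with a tag-only sample, they were exposed to 200 nmole of a 16-mer random double-stranded DNA library (Tris/NaCl/DTT/glycerol buffer, room temperature, 30 min), washed, crosslinked with 0.1% formaldehyde, proximity-ligated using BsaI/T4 ligase for 1 h at 37 °C, PCR-amplified and read on an Illumina NextSeq500. Each hexamer's frequency of reads for a factor, divided by the matching frequency for the tag-only sample, gives the binding signal.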

The target in the next assay is T2, ELK1 (Homo sapiens, UniProt P19419 1-428).
T2 sequence: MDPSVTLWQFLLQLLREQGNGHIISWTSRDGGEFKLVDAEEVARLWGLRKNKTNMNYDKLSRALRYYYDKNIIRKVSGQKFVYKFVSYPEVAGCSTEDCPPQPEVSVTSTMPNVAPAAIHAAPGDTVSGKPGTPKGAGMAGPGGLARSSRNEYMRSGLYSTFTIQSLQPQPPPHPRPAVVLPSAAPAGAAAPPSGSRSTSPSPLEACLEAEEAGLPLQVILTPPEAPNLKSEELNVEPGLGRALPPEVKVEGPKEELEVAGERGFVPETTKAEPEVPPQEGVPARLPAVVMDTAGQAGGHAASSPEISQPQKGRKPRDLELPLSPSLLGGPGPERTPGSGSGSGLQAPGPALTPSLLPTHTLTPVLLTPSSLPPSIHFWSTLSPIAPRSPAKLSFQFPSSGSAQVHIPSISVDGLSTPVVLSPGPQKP
The following applies: protein: recombinant; tags: N-terminal GST; dsDNA, one strand shown. The method, boiled down: as §1

The next assay concerns the target T3, GABPA (Homo sapiens, UniProt Q06546 1-454).
T3 sequence: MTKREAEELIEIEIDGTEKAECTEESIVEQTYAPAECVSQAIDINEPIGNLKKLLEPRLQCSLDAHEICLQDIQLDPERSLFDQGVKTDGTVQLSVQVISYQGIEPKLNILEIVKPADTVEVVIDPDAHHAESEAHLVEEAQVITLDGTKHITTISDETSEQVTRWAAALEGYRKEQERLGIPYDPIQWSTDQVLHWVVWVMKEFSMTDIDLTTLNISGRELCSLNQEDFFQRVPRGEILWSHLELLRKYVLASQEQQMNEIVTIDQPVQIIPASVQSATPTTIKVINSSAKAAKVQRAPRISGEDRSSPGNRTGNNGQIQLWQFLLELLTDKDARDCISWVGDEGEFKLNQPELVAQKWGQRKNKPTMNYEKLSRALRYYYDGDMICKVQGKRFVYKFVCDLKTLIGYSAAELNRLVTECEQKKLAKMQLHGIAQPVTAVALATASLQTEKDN
The following applies: protein: recombinant; tags: N-terminal GST; dsDNA, one strand shown. The method, boiled down:
as §1

For another assay, the target named is T4, ERG (Homo sapiens, UniProt P11308 1-479).
T4 sequence: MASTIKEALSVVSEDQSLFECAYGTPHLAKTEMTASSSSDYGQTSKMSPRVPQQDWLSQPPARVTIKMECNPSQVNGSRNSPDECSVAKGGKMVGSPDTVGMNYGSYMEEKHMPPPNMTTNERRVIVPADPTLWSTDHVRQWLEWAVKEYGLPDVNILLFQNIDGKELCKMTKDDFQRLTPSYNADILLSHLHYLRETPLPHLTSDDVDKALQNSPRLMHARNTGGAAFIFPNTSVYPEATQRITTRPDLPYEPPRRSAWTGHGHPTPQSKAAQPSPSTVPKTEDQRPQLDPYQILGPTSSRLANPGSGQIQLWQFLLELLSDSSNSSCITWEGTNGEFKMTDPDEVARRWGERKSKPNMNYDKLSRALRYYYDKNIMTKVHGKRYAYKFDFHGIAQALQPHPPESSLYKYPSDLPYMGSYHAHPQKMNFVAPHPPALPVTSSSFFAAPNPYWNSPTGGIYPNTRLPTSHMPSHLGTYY
To be noted: protein: recombinant; tags: N-terminal GST; dsDNA, one strand shown. The method, boiled down: as §1

A further assay has as its target ELF1 (Homo sapiens, UniProt P32519 1-619). The following applies: protein: recombinant; tags: N-terminal GST; dsDNA, one strand shown. The method, boiled down: as §1
The target of the next assay is T5, EHF (Homo sapiens, UniProt Q9NZC4 1-300).
T5 sequence: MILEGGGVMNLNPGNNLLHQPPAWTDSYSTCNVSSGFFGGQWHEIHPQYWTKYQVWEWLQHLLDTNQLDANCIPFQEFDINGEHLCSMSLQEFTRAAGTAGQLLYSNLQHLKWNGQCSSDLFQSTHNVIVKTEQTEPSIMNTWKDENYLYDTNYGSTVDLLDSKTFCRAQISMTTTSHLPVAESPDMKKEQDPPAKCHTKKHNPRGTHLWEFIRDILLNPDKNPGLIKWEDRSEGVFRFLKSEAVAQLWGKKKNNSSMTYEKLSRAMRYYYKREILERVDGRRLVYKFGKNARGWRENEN
To be noted: protein: recombinant; tags: N-terminal GST; dsDNA, one strand shown. The gist of the method: as §1

A further assay concerns the target SPI1 (Homo sapiens, UniProt P17947 1-270). To be noted: protein: recombinant; tags: N-terminal GST; dsDNA, one strand shown. The gist of the method:
as §1

For the next assay, the target named is SPIB (Homo sapiens, UniProt Q01892 1-262). The following applies: protein: recombinant; tags: N-terminal GST; dsDNA, one strand shown. The method, boiled down:
as §1

In another assay the target is T6, ELK3 (Homo sapiens, UniProt P41970 1-407).
T6 sequence: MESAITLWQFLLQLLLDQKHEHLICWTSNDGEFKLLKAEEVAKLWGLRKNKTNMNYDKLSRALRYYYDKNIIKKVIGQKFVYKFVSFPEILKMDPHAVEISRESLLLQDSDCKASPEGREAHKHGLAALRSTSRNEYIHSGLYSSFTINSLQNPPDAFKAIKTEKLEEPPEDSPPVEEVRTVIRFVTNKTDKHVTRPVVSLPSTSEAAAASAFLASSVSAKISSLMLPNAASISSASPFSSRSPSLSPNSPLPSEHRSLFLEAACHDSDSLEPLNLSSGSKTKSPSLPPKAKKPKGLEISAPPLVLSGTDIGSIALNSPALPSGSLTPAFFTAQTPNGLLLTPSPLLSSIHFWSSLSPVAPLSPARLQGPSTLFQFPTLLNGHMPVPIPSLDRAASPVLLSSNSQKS
To be noted: protein: recombinant; tags: N-terminal GST; dsDNA, one strand shown. The method, boiled down:
as §1

Another assay addresses T7, FEV (Homo sapiens, UniProt Q99581 1-238).
T7 sequence: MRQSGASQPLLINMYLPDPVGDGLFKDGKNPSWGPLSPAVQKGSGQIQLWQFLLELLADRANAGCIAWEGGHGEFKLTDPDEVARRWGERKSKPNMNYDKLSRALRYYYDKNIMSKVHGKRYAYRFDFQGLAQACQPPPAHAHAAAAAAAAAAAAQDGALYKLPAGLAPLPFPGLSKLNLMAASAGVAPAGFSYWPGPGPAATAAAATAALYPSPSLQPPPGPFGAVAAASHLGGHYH
To be noted: protein: recombinant; tags: N-terminal GST; dsDNA, one strand shown. The gist of the method:
as §1

In the next assay the target is ETV5 (Homo sapiens, UniProt P41161 1-510). To be noted: protein: recombinant; tags: N-terminal GST; dsDNA, one strand shown. The gist of the method:
as §1

A further assay addresses HSF1 (Homo sapiens, UniProt Q00613 1-529). To be noted: protein: recombinant; tags: N-terminal GST; chain copies: 3; dsDNA, one strand shown. The method, boiled down: as §1
The target in another assay is T8, SPIC (Homo sapiens, UniProt Q8N5J4 1-248).
T8 sequence: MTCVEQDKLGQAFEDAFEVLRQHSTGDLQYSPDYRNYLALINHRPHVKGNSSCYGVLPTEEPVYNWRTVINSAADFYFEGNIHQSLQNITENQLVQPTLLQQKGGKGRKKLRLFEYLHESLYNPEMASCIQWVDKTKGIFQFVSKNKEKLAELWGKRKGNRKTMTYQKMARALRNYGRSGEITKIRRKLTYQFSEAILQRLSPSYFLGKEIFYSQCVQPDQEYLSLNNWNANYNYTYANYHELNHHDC
The following applies: protein: recombinant; tags: N-terminal GST; dsDNA, one strand shown. The method, boiled down: as §1

For a further assay, the target named is ELF4 (Homo sapiens, UniProt Q99607 1-663). The following applies: protein: recombinant; tags: N-terminal GST; dsDNA, one strand shown. The method, boiled down:
as §1

The next assay has as its target T9, ELK4 (Homo sapiens, UniProt P28324-2 1-405).
T9 sequence: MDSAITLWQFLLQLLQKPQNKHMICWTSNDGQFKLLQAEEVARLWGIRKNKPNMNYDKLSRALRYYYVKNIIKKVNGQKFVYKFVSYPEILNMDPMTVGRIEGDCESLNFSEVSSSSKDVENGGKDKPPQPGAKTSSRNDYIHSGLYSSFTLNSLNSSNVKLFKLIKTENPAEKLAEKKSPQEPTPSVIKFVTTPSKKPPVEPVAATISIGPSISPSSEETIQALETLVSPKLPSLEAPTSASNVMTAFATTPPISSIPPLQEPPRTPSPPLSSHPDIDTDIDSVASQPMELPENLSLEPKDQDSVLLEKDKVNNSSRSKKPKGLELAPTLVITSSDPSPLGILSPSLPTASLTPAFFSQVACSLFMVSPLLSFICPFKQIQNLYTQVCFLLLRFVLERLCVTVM
To be noted: protein: recombinant; tags: N-terminal GST; dsDNA, one strand shown. The gist of the method:
as §1

Another assay concerns the target T10, ETV2 (Homo sapiens, UniProt O00321 1-342).
T10 sequence: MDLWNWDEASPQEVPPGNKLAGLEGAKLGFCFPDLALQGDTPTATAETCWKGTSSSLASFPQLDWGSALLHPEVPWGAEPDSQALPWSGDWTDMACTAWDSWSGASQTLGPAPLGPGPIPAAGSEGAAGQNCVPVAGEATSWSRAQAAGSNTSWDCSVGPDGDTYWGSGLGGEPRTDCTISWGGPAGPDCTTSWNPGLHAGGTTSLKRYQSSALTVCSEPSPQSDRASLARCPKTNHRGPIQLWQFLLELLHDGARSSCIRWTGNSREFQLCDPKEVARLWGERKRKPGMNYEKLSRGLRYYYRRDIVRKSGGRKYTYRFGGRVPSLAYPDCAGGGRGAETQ
The following applies: protein: recombinant; tags: N-terminal GST; dsDNA, one strand shown. The gist of the method:
as §1

For the next assay, the target named is T11, ELF3 (Homo sapiens, UniProt P78545 1-371).
T11 sequence: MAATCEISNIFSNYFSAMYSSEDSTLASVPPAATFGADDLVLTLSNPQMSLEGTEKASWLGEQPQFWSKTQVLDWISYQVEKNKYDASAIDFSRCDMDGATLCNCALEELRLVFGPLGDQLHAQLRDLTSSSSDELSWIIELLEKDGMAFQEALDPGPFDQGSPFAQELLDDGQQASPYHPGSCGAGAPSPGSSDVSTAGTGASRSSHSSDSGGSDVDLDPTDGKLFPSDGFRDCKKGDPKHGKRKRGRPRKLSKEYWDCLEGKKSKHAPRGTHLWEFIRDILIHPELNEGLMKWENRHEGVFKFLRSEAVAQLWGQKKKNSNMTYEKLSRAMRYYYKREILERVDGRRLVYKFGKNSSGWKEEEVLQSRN
To be noted: protein: recombinant; tags: N-terminal GST; dsDNA, one strand shown. The method, boiled down: as §1

The target of the next assay is CRX (Homo sapiens, UniProt O43186 1-299). The following applies: protein: recombinant; tags: N-terminal GST; dsDNA, one strand shown. The method, boiled down:
as §1

In a further assay the target is ETV1 (Homo sapiens, UniProt P50549 1-477). The following applies: protein: recombinant; tags: N-terminal GST; dsDNA, one strand shown. The gist of the method:
as §1

Sequence of CRX (O43186 whole entry): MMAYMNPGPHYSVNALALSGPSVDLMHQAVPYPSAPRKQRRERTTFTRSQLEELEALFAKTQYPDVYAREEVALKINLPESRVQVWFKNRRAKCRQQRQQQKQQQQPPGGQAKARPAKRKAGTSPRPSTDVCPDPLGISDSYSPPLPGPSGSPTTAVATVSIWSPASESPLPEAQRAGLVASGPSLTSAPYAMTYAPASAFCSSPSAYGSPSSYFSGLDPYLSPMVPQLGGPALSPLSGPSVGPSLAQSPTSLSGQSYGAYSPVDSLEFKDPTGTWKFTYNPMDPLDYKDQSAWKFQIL
Sequence of HSF1 (Q00613 whole entry): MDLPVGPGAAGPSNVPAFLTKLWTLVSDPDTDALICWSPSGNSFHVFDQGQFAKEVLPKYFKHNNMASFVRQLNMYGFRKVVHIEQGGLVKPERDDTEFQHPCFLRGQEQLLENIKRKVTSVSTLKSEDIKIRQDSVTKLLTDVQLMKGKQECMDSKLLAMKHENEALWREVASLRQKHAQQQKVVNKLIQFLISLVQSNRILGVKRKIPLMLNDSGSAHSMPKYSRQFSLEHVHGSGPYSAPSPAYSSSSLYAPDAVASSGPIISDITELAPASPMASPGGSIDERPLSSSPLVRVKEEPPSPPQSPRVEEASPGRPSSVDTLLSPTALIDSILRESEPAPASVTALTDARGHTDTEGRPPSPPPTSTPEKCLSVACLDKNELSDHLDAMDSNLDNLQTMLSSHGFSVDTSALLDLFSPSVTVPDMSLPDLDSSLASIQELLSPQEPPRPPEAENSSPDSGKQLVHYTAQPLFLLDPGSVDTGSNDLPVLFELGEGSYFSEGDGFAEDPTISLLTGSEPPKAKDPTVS
Sequence of ELF4 (Q99607 whole entry): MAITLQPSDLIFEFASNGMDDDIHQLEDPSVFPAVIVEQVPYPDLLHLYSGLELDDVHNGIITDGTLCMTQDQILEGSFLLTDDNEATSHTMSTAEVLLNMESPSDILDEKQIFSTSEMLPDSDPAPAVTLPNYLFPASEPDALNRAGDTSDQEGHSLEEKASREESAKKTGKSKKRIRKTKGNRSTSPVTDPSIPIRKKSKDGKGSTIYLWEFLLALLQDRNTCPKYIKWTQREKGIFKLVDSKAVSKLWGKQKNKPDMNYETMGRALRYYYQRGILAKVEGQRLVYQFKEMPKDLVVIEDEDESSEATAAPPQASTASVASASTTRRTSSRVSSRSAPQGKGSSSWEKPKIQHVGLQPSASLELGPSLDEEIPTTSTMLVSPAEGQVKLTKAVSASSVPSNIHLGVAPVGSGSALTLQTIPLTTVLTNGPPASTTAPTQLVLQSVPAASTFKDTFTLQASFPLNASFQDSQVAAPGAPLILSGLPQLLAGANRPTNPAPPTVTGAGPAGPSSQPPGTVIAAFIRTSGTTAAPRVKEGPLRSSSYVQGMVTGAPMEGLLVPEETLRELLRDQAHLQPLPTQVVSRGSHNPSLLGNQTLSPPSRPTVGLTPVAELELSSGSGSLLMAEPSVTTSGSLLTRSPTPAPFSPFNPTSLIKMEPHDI
Sequence of ETV5 (P41161 whole entry): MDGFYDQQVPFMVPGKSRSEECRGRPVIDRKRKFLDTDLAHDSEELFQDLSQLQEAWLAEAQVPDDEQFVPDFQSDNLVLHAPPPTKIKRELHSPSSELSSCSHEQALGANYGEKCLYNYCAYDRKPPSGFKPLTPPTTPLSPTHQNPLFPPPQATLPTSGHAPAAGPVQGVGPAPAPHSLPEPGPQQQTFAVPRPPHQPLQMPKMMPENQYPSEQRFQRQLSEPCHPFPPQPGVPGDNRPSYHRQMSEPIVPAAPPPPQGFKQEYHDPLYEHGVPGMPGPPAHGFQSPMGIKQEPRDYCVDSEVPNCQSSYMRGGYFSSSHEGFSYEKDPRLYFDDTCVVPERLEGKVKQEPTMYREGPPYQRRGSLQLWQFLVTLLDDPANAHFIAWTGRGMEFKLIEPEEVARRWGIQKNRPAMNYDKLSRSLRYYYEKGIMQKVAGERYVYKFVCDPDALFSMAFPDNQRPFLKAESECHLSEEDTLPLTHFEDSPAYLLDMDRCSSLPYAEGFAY
Sequence of ETV1 (P50549 whole entry): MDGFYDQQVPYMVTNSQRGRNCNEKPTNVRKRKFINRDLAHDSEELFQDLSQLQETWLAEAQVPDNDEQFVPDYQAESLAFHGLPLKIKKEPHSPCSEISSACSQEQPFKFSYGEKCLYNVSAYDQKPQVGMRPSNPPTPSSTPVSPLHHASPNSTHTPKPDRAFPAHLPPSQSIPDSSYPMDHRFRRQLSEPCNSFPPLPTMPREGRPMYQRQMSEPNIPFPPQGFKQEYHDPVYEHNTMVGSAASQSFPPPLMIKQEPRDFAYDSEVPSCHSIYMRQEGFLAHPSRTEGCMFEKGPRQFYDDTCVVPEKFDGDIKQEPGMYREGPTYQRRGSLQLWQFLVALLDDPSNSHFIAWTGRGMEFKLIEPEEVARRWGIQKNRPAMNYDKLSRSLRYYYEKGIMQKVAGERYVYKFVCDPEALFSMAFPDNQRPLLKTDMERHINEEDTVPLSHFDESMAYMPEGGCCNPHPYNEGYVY
Sequence of SPIB (Q01892 whole entry): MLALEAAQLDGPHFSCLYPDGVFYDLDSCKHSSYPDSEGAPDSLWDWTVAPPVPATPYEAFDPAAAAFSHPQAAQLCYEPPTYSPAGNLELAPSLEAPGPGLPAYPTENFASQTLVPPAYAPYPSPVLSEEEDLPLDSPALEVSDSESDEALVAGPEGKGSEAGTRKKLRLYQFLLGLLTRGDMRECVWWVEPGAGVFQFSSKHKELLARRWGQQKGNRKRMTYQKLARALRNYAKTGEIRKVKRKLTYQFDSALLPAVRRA
Sequence of ELF1 (P32519 whole entry): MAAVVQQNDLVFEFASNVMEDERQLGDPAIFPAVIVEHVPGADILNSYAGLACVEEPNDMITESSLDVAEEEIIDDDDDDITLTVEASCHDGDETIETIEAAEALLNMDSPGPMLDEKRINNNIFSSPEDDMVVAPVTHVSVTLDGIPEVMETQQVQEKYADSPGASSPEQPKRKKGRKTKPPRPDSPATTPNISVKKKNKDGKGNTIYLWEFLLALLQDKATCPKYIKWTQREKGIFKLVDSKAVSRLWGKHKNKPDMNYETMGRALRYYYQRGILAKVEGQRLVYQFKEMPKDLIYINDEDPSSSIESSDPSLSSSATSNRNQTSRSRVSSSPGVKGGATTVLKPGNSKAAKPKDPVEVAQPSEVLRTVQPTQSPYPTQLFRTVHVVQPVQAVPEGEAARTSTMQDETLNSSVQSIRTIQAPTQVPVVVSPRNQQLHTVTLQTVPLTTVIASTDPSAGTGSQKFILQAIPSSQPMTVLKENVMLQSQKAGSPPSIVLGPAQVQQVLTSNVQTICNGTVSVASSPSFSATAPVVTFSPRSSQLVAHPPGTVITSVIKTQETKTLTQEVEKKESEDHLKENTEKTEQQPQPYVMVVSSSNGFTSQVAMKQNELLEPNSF

As to TTTCCT, the binding signal in the assay with FLI1 is 2.49 fold enrichment (6-mer frequency, TF over GST control); with ELK1, 2.32 fold enrichment (6-mer frequency, TF over GST control); with GABPA it was 2.32 fold enrichment (6-mer frequency, TF over GST control); with ERG, 2.72 fold enrichment (6-mer frequency, TF over GST control); in the assay with ELF1 it was 2.19 fold enrichment (6-mer frequency, TF over GST control); in the assay with EHF it was 2.4 fold enrichment (6-mer frequency, TF over GST control). For the same sequence, the binding signal in the assay with SPI1 was 2.33 fold enrichment (6-mer frequency, TF over GST control); with SPIB, 2.52 fold enrichment (6-mer frequency, TF over GST control); with ELK3 it was 2.53 fold enrichment (6-mer frequency, TF over GST control); in the assay with FEV, 2.34 fold enrichment (6-mer frequency, TF over GST control); with ETV5, 2.73 fold enrichment (6-mer frequency, TF over GST control); with HSF1, 1.73 fold enrichment (6-mer frequency, TF over GST control). Besides, the binding signal with SPIC was 2.42 fold enrichment (6-mer frequency, TF over GST control); with ELF4, 2.19 fold enrichment (6-mer frequency, TF over GST control); in the assay with ELK4, 2.04 fold enrichment (6-mer frequency, TF over GST control); in the assay with ETV2 it was 2.49 fold enrichment (6-mer frequency, TF over GST control); with ELF3, 2.44 fold enrichment (6-mer frequency, TF over GST control); with CRX it was 1.56 fold enrichment (6-mer frequency, TF over GST control). The binding signal with ETV1 is 2.43 fold enrichment (6-mer frequency, TF over GST control).
